# Data from PMC5540273 (PLoS ONE, 2017).
# How the values were obtained:
# Settings in all cases: concentration: 1 μM,replicates: in singlicate; n = 1
# [1] = system: JAK1(JH2domain-pseudokinase)
# [2] = system: JAK2(JH1domain-catalytic)
# [3] = system: JAK3(JH1domain-catalytic)
# JNK1 = system: T1, JNK1
# T1 construct: gene MAPK8
# JNK2 = system: T2, JNK2
# T2 construct: gene MAPK9
# JNK3 = system: T3, JNK3
# T3 construct: gene MAPK10
# KIT-autoinhibited = system: KIT-autoinhibited
# KIT = system: KIT
# LATS1 = system: LATS1
# LATS2 = system: LATS2
# LCK = system: LCK
# LIMK1 = system: LIMK1
# LIMK2 = system: LIMK2
# LKB1 = system: T4, LKB1
# T4 construct: gene STK11
# LOK = system: T5, LOK
# T5 construct: gene STK10
# LRRK2 = system: LRRK2
# LTK = system: LTK
# LYN = system: LYN
# LZK = system: T6, LZK
# T6 construct: gene MAP3K13
# MAK = system: MAK
# 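Further: KINOMEscan kinase panel screen.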
compound,measurement,setting,value
O=C(Nc1cccc(C(F)(F)F)c1)c1cccc(Oc2ccc3nccn3n2)c1,%Inh,[1],10%
same,%Inh,[2],30%
same,%Inh,[3],8%
same,%Inh,JNK1,21%
same,%Inh,JNK2,0%
same,%Inh,JNK3,10%
same,%Inh,KIT-autoinhibited,44%
same,%Inh,KIT,99.9%
same,%Inh,LATS1,0%
same,%Inh,LATS2,0%
same,%Inh,LCK,63%
same,%Inh,LIMK1,0%
same,%Inh,LIMK2,8%
same,%Inh,LKB1,0%
same,%Inh,LOK,24%
same,%Inh,LRRK2,0%
same,%Inh,LTK,45%
same,%Inh,LYN,37%
same,%Inh,LZK,20%
same,%Inh,MAK,0%
NC(=O)Nc1sc(-c2ccc(F)cc2)cc1C(N)=O [GW789449],%Inh,[1],100%
same,%Inh,[2],99.1%
same,%Inh,[3],96.1%
same,%Inh,JNK1,55%
same,%Inh,JNK2,0%
same,%Inh,JNK3,20%
same,%Inh,KIT-autoinhibited,48%
same,%Inh,KIT,65%
same,%Inh,LATS1,2%
same,%Inh,LATS2,0%
same,%Inh,LCK,32%
same,%Inh,LIMK1,3%
same,%Inh,LIMK2,24%
same,%Inh,LKB1,0%
same,%Inh,LOK,22%
same,%Inh,LRRK2,0%
same,%Inh,LTK,35%
same,%Inh,LYN,0%
same,%Inh,LZK,0%
same,%Inh,MAK,0%
CN(c1cccc(CNc2nc(Nc3ccc4c(c3)CC(=O)N4)ncc2C(F)(F)F)c1)S(C)(=O)=O,%Inh,[1],79%
same,%Inh,[2],98.1%
same,%Inh,[3],100%
same,%Inh,JNK1,40%
same,%Inh,JNK2,31%
same,%Inh,JNK3,35%
same,%Inh,KIT-autoinhibited,31%
same,%Inh,KIT,57%
same,%Inh,LATS1,29%
same,%Inh,LATS2,24%
same,%Inh,LCK,42%
same,%Inh,LIMK1,0%
same,%Inh,LIMK2,0%
same,%Inh,LKB1,5%
same,%Inh,LOK,0%
same,%Inh,LRRK2,18%
same,%Inh,LTK,60%
same,%Inh,LYN,18%
same,%Inh,LZK,0%
same,%Inh,MAK,0%
CS(=O)(=O)c1cccc(CNc2nc(Nc3ccc4c(c3)[C@@H]3C[C@@H]4CNC3=O)ncc2C(F)(F)F)c1,%Inh,[1],91.1%
same,%Inh,[2],98.4%
same,%Inh,[3],100%
same,%Inh,JNK1,38%
same,%Inh,JNK2,30%
same,%Inh,JNK3,46%
same,%Inh,KIT-autoinhibited,39%
same,%Inh,KIT,42%
same,%Inh,LATS1,24%
same,%Inh,LATS2,45%
same,%Inh,LCK,0%
same,%Inh,LIMK1,0%
same,%Inh,LIMK2,0%
same,%Inh,LKB1,12%
same,%Inh,LOK,81%
same,%Inh,LRRK2,72%
same,%Inh,LTK,5%
same,%Inh,LYN,25%
same,%Inh,LZK,0%
same,%Inh,MAK,0%
Cc1ccn2nc(-c3ccc(F)cc3)c(-c3ccncc3)c2c1.Cl [GW457859],%Inh,[1],75%
same,%Inh,[2],50%
same,%Inh,[3],0%
same,%Inh,JNK1,43%
same,%Inh,JNK2,91.4%
same,%Inh,JNK3,93.4%
same,%Inh,KIT-autoinhibited,0%
same,%Inh,KIT,26%
same,%Inh,LATS1,2%
same,%Inh,LATS2,0%
same,%Inh,LCK,12%
same,%Inh,LIMK1,0%
same,%Inh,LIMK2,0%
same,%Inh,LKB1,10%
same,%Inh,LOK,0%
same,%Inh,LRRK2,0%
same,%Inh,LTK,0%
same,%Inh,LYN,0%
same,%Inh,LZK,44%
same,%Inh,MAK,17%
CC(C)c1nc(-c2cccc(NS(=O)(=O)c3ccccc3)c2)c(-c2ccnc(Nc3ccc4c(c3)CN(C)CC4)n2)s1 [GSK1649598],%Inh,[1],0%
same,%Inh,[2],20%
same,%Inh,[3],75%
same,%Inh,JNK1,84%
same,%Inh,JNK2,87%
same,%Inh,JNK3,94%
same,%Inh,KIT-autoinhibited,21%
same,%Inh,KIT,99.9%
same,%Inh,LATS1,6%
same,%Inh,LATS2,27%
same,%Inh,LCK,99.8%
same,%Inh,LIMK1,100%
same,%Inh,LIMK2,100%
same,%Inh,LKB1,0%
same,%Inh,LOK,97.5%
same,%Inh,LRRK2,0%
same,%Inh,LTK,5%
same,%Inh,LYN,98%
same,%Inh,LZK,45%
same,%Inh,MAK,53%
O=C(NCC1CC1)c1ccc(-c2cc(C(=O)NC3CC3)ccc2F)cc1 [GW810445],%Inh,[1],0%
same,%Inh,[2],12%
same,%Inh,[3],0%
same,%Inh,JNK1,0%
same,%Inh,JNK2,0%
same,%Inh,JNK3,0%
same,%Inh,KIT-autoinhibited,0%
same,%Inh,KIT,0%
same,%Inh,LATS1,0%
same,%Inh,LATS2,0%
same,%Inh,LCK,0%
same,%Inh,LIMK1,0%
same,%Inh,LIMK2,0%
same,%Inh,LKB1,68%
same,%Inh,LOK,5%
same,%Inh,LRRK2,71%
same,%Inh,LTK,28%
same,%Inh,LYN,0%
same,%Inh,LZK,0%
same,%Inh,MAK,0%
CC(=O)Nc1nc2cnc(Nc3cc(NC(=O)c4cccc(CC(C)(C)C#N)c4)ccc3C)nc2s1,%Inh,[1],25%
same,%Inh,[2],0%
same,%Inh,[3],0%
same,%Inh,JNK1,33%
same,%Inh,JNK2,41%
same,%Inh,JNK3,43%
same,%Inh,KIT-autoinhibited,36%
same,%Inh,KIT,100%
same,%Inh,LATS1,7%
same,%Inh,LATS2,47%
same,%Inh,LCK,72%
same,%Inh,LIMK1,0%
same,%Inh,LIMK2,2%
same,%Inh,LKB1,1%
same,%Inh,LOK,55%
same,%Inh,LRRK2,9%
same,%Inh,LTK,2%
same,%Inh,LYN,58%
same,%Inh,LZK,15%
same,%Inh,MAK,0%
Cc1cccc2c(-c3ccncc3)c(-c3ccc(F)cc3)nn12.Cl [GW461487],%Inh,[1],19%
same,%Inh,[2],0%
same,%Inh,[3],0%
same,%Inh,JNK1,48%
same,%Inh,JNK2,90%
same,%Inh,JNK3,94%
same,%Inh,KIT-autoinhibited,0%
same,%Inh,KIT,4%
same,%Inh,LATS1,0%
same,%Inh,LATS2,13%
same,%Inh,LCK,19%
same,%Inh,LIMK1,0%
same,%Inh,LIMK2,4%
same,%Inh,LKB1,4%
same,%Inh,LOK,0%
same,%Inh,LRRK2,26%
same,%Inh,LTK,100%
same,%Inh,LYN,0%
same,%Inh,LZK,5%
same,%Inh,MAK,26%
Cc1ccc(Nc2ccnc(Nc3ccc4c(c3)CS(=O)(=O)C4)n2)cc1O.Cl [GW579362],%Inh,[1],99.1%
same,%Inh,[2],99.1%
same,%Inh,[3],98.2%
same,%Inh,JNK1,98.4%
same,%Inh,JNK2,87%
same,%Inh,JNK3,95.1%
same,%Inh,KIT-autoinhibited,41%
same,%Inh,KIT,99.8%
same,%Inh,LATS1,0%
same,%Inh,LATS2,21%
same,%Inh,LCK,97.3%
same,%Inh,LIMK1,35%
same,%Inh,LIMK2,49%
same,%Inh,LKB1,29%
same,%Inh,LOK,83%
same,%Inh,LRRK2,79%
same,%Inh,LTK,55%
same,%Inh,LYN,84%
same,%Inh,LZK,58%
same,%Inh,MAK,73%
